Compound activity from PubChem.
The list is not random: actives were taken first. Their share in the collection is about 5.8%.
12-LOX inh: inhibitors of human 12S-lipoxygenase ALOX12. purified 12hLO, xylenol orange hydroperoxide absorbance. Potency, µM (highest dose often 108 µM), without a hit: at the highest dose activity change, negative = inhibition, most hits filed as inhibitors. P18054. actives 1.1% (n = 580,000). AID 1671190; further: on the % scale 0 is the no-effect control and ±100 the full control effect
Target sequence (P18054 whole entry, looked up): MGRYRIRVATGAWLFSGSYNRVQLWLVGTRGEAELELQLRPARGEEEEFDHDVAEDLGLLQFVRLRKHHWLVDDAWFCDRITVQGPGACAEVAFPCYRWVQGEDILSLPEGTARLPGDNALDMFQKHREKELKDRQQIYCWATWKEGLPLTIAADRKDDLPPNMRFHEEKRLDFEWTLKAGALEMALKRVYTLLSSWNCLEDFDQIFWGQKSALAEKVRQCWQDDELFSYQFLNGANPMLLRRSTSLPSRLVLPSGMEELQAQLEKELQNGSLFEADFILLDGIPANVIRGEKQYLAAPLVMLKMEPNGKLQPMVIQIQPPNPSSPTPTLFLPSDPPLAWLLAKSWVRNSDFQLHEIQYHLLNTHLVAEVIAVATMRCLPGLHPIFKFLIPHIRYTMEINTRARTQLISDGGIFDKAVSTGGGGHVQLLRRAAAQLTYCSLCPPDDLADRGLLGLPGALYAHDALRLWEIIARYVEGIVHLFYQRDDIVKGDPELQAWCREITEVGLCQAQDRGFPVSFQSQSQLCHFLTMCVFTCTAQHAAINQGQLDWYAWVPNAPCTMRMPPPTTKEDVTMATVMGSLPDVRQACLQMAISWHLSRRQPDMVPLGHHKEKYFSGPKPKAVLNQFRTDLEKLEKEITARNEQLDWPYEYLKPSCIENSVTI
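Purified human 12hLO at 150 nM in 25 mM Hepes, 0.01% Triton X-100, pH 7.0, preincubated 15 min at room temperature with compound. Reaction started with 40 uM arachidonic acid, 30 min at room temperature. Hydroperoxide measured by Fe-xylenol orange, 573/405 nm absorbance ratio.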
SW480 rerep: DNA re-replication induction in SW480 cells; SW480 DNA re-replication, Hoechst DNA content imaging, 48 h; AID 624297; actives 1.8% (n = 340,000); Potency, µM (doses to about 46.1 µM), for inactives: top-dose re-replication activation, most hits filed as activators; further: % of control where 0% means no effect; nearly all actives have a fitted effect of over 55% in size
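Image-based read-out: total Hoechst fluorescence of nuclei (405 nm excitation, 500-530 nm emission), with hits raising the fraction of high-intensity nuclei. SW480 colon cells incubated 48 hr with compounds at 37 C.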
PINK1 expr mod: modulators of PINK1 expression; actives 0.2% (n = 410,000); Potency, µM (titrated, usually from 76.6 µM), without a hit: at the highest dose activation (PINK1 increase), hits mostly activators; PINK1 immunofluorescence, high-content cytometry, 24 h; active means well fitted activation curve with a large enough effect; inconclusive means small, poorly fitted or top-dose-only effect; cell line not stated here; further: % of control where 0% means no effect; nearly all actives have a fitted effect of over 65% in size
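PINK1 protein, normally rapidly degraded, was detected by immunofluorescence after 24 hour compound treatment of a stable cell line. Titration data (5 concentrations) came from laser-scanning cytometry, with CCCP-treated wells as controls.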
KB-V1 cytotox: KB-V1 MDR subline cytotoxicity; KB-V1 MDR cells viability, CellTiter-Glo, 72 h; Potency, µM (series often up to 46.1 µM), most hits filed as cytotoxic; actives 3.4% (n = 400,000); further: on the % scale 0 is the no-effect control and ±100 the full control effect; nearly all actives have a fitted effect of over 60% in size
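KB-V1, DMEM (no phenol red) + 10% FBS; cpd pin-transferred, titration series; 72 h, 37 degrees C; CellTiter-Glo, luminescence. Data normalized, curve-fit.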
MCF10A rereplic: DNA re-replication induction in MCF 10a cells; Potency, µM (top dose mostly 46.1 µM), for the others: at the highest dose activity, positive = re-replication, most hits filed as activators; AID 624296; MCF 10A DNA re-replication, Hoechst nuclear intensity, 48 h; actives 2.9% (n = 350,000); further: % of control where 0% means no effect; nearly all actives have a fitted effect of over 50% in size
KB-3-1 tox: KB-3-1 parental cell cytotoxicity. Potency, µM (titrated, usually from 46.1 µM), most hits filed as cytotoxic. KB-3-1 viability, CellTiter-Glo ATP luminescence, 72 h. actives 1.4% (n = 400,000). AID 1347075; further: on the % scale 0 is the no-effect control and ±100 the full control effect; nearly all actives have a fitted effect of over 60% in size
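Multi-concentration cytotoxicity screen in KB-3-1 cells grown in DMEM lacking phenol red with 10% FBS. After 72 h at 37 °C with compound, ATP-dependent luminescence was recorded.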
* = called active by the depositor; i = inactive; ? = inconclusive; . = no result shown; ! = not active in a repeat; [ ] = another dose, or the depositor's remark. Unless noted, the call rests on the fitted dose curve; in most records, active means well fitted curve in the direction sought with a large enough effect; inconclusive means small, poorly fitted or top-dose-only effect, or another doubt; inactive means no such curve, though single readings can be large; an effect the other way counts as inactive or inconclusive. Potency means the concentration at half of the fitted maximal effect.

SMILES | 12-LOX inh | SW480 rerep | PINK1 expr mod | KB-V1 cytotox | MCF10A rereplic | KB-3-1 tox
COc1ccc(N2CC3=C(C2=O)C(c2ccc(Br)cc2)NC(=O)N3C)cc1 (stereo unspecified) | -9% | . | -3% | 26µM* | . | i
CCCCc1ccc(/C=C(\C#N)C(N)=S)s1 | 40µM* | -6% | 6% | i | 6% | i
Cc1c(C(=O)NC(c2ccccc2)c2nccn2C)oc2ccc(F)cc12 (stereo unspecified) | 9% | . | . | . | . | .
COc1ccc(Cl)cc1C(=O)N1CCC2(CC1)NC(=O)N(c1ccccc1Cl)N2 | 1.8µM* | . | . | . | . | .
O=C1CC(O)(C(F)(F)F)Oc2c1ccc1ccccc21 (stereo unspecified) | -13% | ? | . | i | 21µM* | i
CC1(C)Cc2ccccc2-c2nnc(SCC(=O)Nc3ccc4c(c3)OCO4)n21 | -5% | 1% | -3% | 4.1µM* | 6% | i
NC(=O)C1CCN(C2=C(Cl)C(=O)c3ccccc3C2=O)CC1 | -17% | ? | -2% | ? | 13µM* | ?
CC(C)Nc1nc(-c2ccc(S(=O)(=O)N3CCCCCC3)cc2)cs1 | -6% | . | . | . | . | .
COc1ccccc1-c1cc(NC(=O)C(C)SC)n[nH]1 (stereo unspecified) | 17% | . | . | . | . | .
COc1ccc(NS(=O)(=O)c2ccc(-c3n[nH]c(=S)n3Cc3ccccc3)cc2)cc1 | ? | 4% | 2% | i | 2% | i
Cc1ccnc(Sc2ccc([N+](=O)[O-])cc2[N+](=O)[O-])n1 | -10% | 12µM* | 0%[38.3 µM] | ? | ? | ?
CC(C)Cn1cnc2c1c(=O)n(CC(=O)NCCc1ccc(F)cc1)c(=O)n2Cc1ccccc1 | -25% | . | . | . | . | .
CC1CCCCC1NC(=O)/C(C#N)=C/c1ccccc1F (stereo unspecified) | -9% | ? | -4% | i | 15µM* | i
CCOC(=O)N1CCC(Nc2nc3ccccc3nc2NS(=O)(=O)c2ccc(Cl)cc2)CC1 | -5% | 9% | -1%[38.3 µM] | 15µM* | 0% | ?
COc1cccc(-n2c(C)cc(/C=C3/C(=N)N4C(=NC3=O)SN=C4S(C)(=O)=O)c2C)c1 | ? | 5% | 1% | i | 16µM* | i
N=c1c(C(=O)NCc2ccc(F)cc2)cc2c(=O)n3ccccc3nc2n1Cc1cccnc1 | -9% | ? | ? | ? | 5.8µM* | i
CCN1c2cc(C(=O)Nc3cc(C)ccc3OC)ccc2C(=O)N2CCCCCC21 (stereo unspecified) | 15% | . | . | . | . | .
COc1ccc(CCNc2oc(-c3cccc4ccccc34)nc2P(=O)(OC)OC)cc1OC | -11% | ? | -2% | 12µM* | ? | i
COC(=O)c1sc(C(=O)OC)c(C(=O)OC)c1C(=O)OC | -9% | -8% | -1% | i | -7% | i
CCN(Cc1ccc(Cl)s1)C(=O)c1cccc(OCc2c(C)noc2C)c1 | ? | 4% | 8% | 5.8µM* | ? | ?
CCCOc1ccc(Br)cc1/C=N/NC(=O)c1cc(OC)c(OC)c(OC)c1 | 3% | -7% | 7% | i | -1% | i
O=c1cc(O)c2c(=O)n(Cc3ccccc3)c3ccccc3c2o1 | -27% | 12% | 3% | 6.5µM* | ? | i
Cc1ccc(C(=O)OCC(=O)Nc2c(C)n(C)n(-c3ccccc3)c2=O)cc1[N+](=O)[O-] | -2% | -20% | 2% | i | 6% | i
COC(=O)c1sc(NC(=O)COC(=O)c2ccc3c(c2)NC(=O)CS3)c(C(=O)OC)c1C | 14% | . | . | . | . | .
CN(C)CCCN(C(=O)/C=C/c1cccs1)c1nc2c(F)cccc2s1 | -24% | ? | -4% | ? | 26µM* | ?
CC(=O)OCC1(C)CN(c2ccccc2)N(C(C)=O)C1=O (stereo unspecified) | -15% | -3% | 0% | i | 9% | i
COC(=O)CC1(C(=O)OC)Oc2ccc(Br)cc2C(=O)N1c1cc(Cl)cc(Cl)c1 (stereo unspecified) | 0% | 0% | 5% | ? | 1% | i
O=C1CCN(Cc2ccccc2)CCN1[C@H](CO)Cc1ccccc1 | 0% | 5.2µM* | 4% | ? | -35% | i
